Source: PubChem BioAssay AID1865 (National Center for Advancing Translational Sciences (NCATS), 2009)
Out of some 280,000 compounds screened, about 540 (0.19%) were called active. Roughly 2% stayed inconclusive and do not appear here. This is one part of a sample in which actives are shown more often than they occur. A number with no mark means an inactive call. The call rests on the fitted dose curve; in most records, active means well fitted activation curve with a large enough effect; inconclusive means small, poorly fitted or top-dose-only effect; inactive means flat fitted curve, though single readings scatter.

Assay: Quantitative High-Throughput Screen for Regulators of Epigenetic Control; further: nearly all actives have a fitted effect of over 60% in size; on GFP activation: % of control where 0% means no effect
Conditions: murine LDR cells, GFP reporter derepression, 30 h; series mostly up to 53.9 µM; GFP activation: at the top concentration
From the text: NIH Molecular Libraries Screening Centers Network [MLPCN] NIH Chemical Genomics Center [NCGC] MLSCN Grant: 1 X01 MH079860-01 Assay Provider: Elisabeth D. Martinez, University of Texas SW Medical Center NCGC Assay Overview: The Locus Derepression (LDR) assay detects the derepression or induction of a GFP reporter that is stably integrated in a genomic region of murine cells that is presumably silenced. Transcription of the GFP reporter is controlled by a CMV promoter, which normally is constitutively active. However, this cell line, termed LDR, was selected for lack of constitutive production of GFP. GFP production can be induced by incubating the cells with histone deacetylase or DNA methyltransferase inhibitors (Martinez et al., 2006). Compounds that derepress or induce this reporter locus are identified by enumerating GFP positive cells using a laser-scanning microplate cytometer (Auld et al., 2006). This assay was screened against the MLSMR earlier (AID 597; (Johnson et al., 2008) and has been rescreened here against the expanded collection.
NCGC Assay Protocol Summary: Three hundred LDR cells in 5 uL per well were dispensed into black, clear-bottom 1536-well plates. Twenty-three nL compound was transferred to the assay plate and cells were incubated 30 hours at 37 C. Medium was removed, cells were washed two times with PBS, and GFP-positive cells were enumerated as fluorescent objects between the sizes of 20 to 120 um width and depth using an Acumen Explorer. References Auld, DS, Johnson, RL, Zhang, YQ, Veith, H, Jadhav, A, Yasgar, A, Simeonov, A, Zheng, W, Martinez, ED, Westwick, JK, Austin, CP, Inglese, J (2006). Fluorescent protein-based cellular assays analyzed by laser-scanning microplate cytometry in 1536-well plate format. Methods Enzymol 414: 566-89. Johnson, RL, Huang, W, Jadhav, A, Austin, CP, Inglese, J, Martinez, ED (2008). A quantitative high-throughput screen identifies potential epigenetic modulators of gene expression. Anal Biochem 375: 237-48. Martinez, ED, Dull, AB, Beutler, JA, Hager, GL (2006). High-content fluorescence-based screening for epigenetic modulators. Methods Enzymol 414: 21-36.
Potency means the concentration at half of the fitted maximal effect.

SMILES	GFP activation [%]	Potency
O=C(Nc1ccncc1)c1cc(-c2ccccn2)nc2ccc(Br)cc12	1.14	–
CC1=C(C(=O)N2CCN(c3cccc(C(F)(F)F)c3)CC2)C2(CCCCC2)OC1=O	0	–
COc1cccc(NC(=O)N(Cc2cn(C)c3ccccc23)C2CCCCCC2)c1	2.27	–
Cc1ccc2nc(-c3ccccn3)cc(C(=O)Nc3ccc4c(c3)OCO4)c2c1	–	15.8 µM (active)
Cc1c(-c2nsc(NC(=O)c3cccc(Cl)c3)n2)nnn1-c1ccccc1C(F)(F)F	-3.14	–
CC1=NN(Cc2ccccc2)C(=O)/C1=C/c1ccc(N(C)C)cc1	-0.855	–
CCOC(=O)c1c(S(=O)(=O)NCC(=O)Nc2ccc(Cl)c(C(F)(F)F)c2)c(C)n(C)c1C	-1.3	–
Cc1ccc(NC(=O)Cn2c(=O)n(-c3ccccc3)c(=O)c3c4c(sc32)CCCC4)cc1	-1.77	–
COCCCNC(=O)c1ccc(NC(=O)c2nsc3ccccc23)cc1	2.2	–
Nc1c(C(=O)c2cccs2)sc2nsc(SCCN3CCCCC3)c12	–	3.55 µM (active)
CN(C)c1nc(=Nc2cccc(Cl)c2)ss1	–	1.12 µM (active)
COc1ccc(Cn2c(=O)c3oc4ccccc4c3n(CC(=O)Nc3ccc(F)cc3F)c2=O)cc1	–	11.2 µM (active)
COc1ccc(OCCCn2c(C)nc3cc(C)c(C)cc32)cc1	-0.78	–
Cc1nn(C)cc1N1C(=O)c2cccc3c(N)ccc(c23)C1=O	2.11	–
CC(C)c1ccc(NC(=O)CN(C)S(=O)(=O)c2ccc3c(c2)c(=O)n(C)c(=O)n3C)cc1	-1.11	–
COc1cc2[nH]c(=O)n(Cc3ccc(C(=O)NCc4ccc(C)cc4)cc3)c(=O)c2cc1OC	6.33	–
Cc1cccc(C(CC(=O)NCC2(c3ccccc3)CCCC2)c2ccccc2)c1O (stereo not drawn)	-0.962	–
CS(=O)(=O)c1sc2nc(-c3ccccc3)cc(-c3ccccc3)c2c1N	1.45	–
CC(=O)c1ccc(NC(=O)CCc2nc(-c3ccc(C)cc3)no2)cc1	-1.54	–
CCOc1cc(-c2nnc(SCC(=O)NC3CCCC3)nc2-c2ccc(OC)c(OCC)c2)ccc1OC	0.833	–
CN(C)CCCn1c(-c2ccc(Cl)cc2)csc1=Nc1ccccc1	2.14	–
CCN1/C(=C/c2ccc3ccc(C)cc3[n+]2CC)Sc2ccccc21	–	1.12 µM (active)
CCCC(=O)Nc1nnc(-c2ccccc2)o1	1.08	–
O=C(Cn1nc(Cc2cccnc2)c2ccccc2c1=O)N1CCN(c2ccccc2F)CC1	-5.16	–
CC1CCC(N2CC(=O)N(CCC3=CCCCC3)C(c3ccc(F)cc3)C2=O)CC1 (stereo not drawn)	0.552	–

SMILES	GFP activation [%]	Potency
CCN1C(=O)c2cccc3c(N)ccc1c23	0.901	–
COc1ccc(CNc2nc(-c3ccc(Cl)cc3)nn2S(=O)(=O)c2ccc(C)cc2)cc1	2.76	–
COc1ccc(-c2cccc(NS(=O)(=O)c3cc(C)c(OC)c(C)c3C)c2)nn1	1.69	–
CCn1c(/C=C/c2ccc([N+](=O)[O-])o2)nc2ccccc2c1=O	–	3.55 µM (active)
CC(C)(C)c1ccc(C(=O)NCC(c2ccc(Cl)cc2)N2CCOCC2)cc1 (stereo not drawn)	1.61	–
CCOC(=O)c1ccc(NC(=O)CC2C(=O)N(c3ccccc3)C(=O)N2Cc2cccs2)cc1 (stereo not drawn)	-0.348	–
CC(C)c1ccc(S(=O)(=O)Nc2ccc(O)c(Sc3nc4ccccc4s3)c2)cc1	-3.44	–
Cc1ccc(S(=O)(=O)c2nc(-c3ccco3)oc2SCC(=O)Nc2ccc(F)cc2)cc1	11.1	–
CCCN(CCC)C(=O)Cn1c(=O)n(-c2ccc(Cl)cc2)c(=O)c2c3c(sc21)CCCCC3	-0.0516	–
CC(C)(C)c1ccc(C(=O)Nc2ccc3c(c2)CCCN3C(=O)c2cccs2)cc1	-1.49	–
CCS(=O)(=O)c1ncc(N(Cc2ccc(F)cc2)Cc2ccco2)c(C(=O)Nc2cc(C)ccc2C)n1	-2.39	–
Cc1ccccc1-n1nnc2c(=O)oc3ccccc3c21	–	15.8 µM (active)
CCCCn1c(=O)c2oc3ccccc3c2n(CC(=O)Nc2ccccc2OC)c1=O	2.82	–
CCNS(=O)(=O)c1ccc(NC(=O)CSc2nc(-c3ccco3)cc(C(F)(F)F)n2)cc1	-0.962	–
CCc1ccc(C2CC(=O)c3c([nH]c(C(=O)OCc4ccc(C)cc4)c3C)C2)cc1 (stereo not drawn)	0.291	–
Cc1ccc(-n2c3nc(=O)[nH]c(=O)c-3cc3c(Cl)cccc32)cc1	0.833	–
CCN1/C(=C\c2ccc3ccccc3[n+]2CC)Sc2cc(C)ccc21	–	0.562 µM (active)
O=C(Nc1ccc(Br)cc1)c1cc2nc(-c3ccccc3)cc(-c3ccccc3)n2n1	-1.59	–
CNC(=S)NNC(=O)c1oc2nc(-c3ccccc3)cc(-c3ccco3)c2c1N	–	15.8 µM (active)
Clc1cccc(N=C2NN=C(c3ccc4c(c3)OCCO4)CS2)c1	-7.25	–
COc1ccc(OC)c(NC(=O)C2CCCN(S(=O)(=O)c3ccc4c(c3)CCCC(=O)N4)C2)c1 (stereo not drawn)	0.833	–
COc1ccc(C(C[N+](=O)[O-])n2nc(C)cc2C)cc1 (stereo not drawn)	–	12.6 µM (active)
COc1cccc(C(=O)Nc2ccc(-c3cc(C(F)(F)F)nn3-c3ccccc3)cc2)c1	1.08	–
Cc1ccc2nc(/C(C#N)=C/c3ccc(-c4ccc(C(=O)OC(C)C)cc4)o3)[nH]c2c1	–	1.41 µM (active)
CCN1CCN(CCNC(=O)c2ccc(/C=C3/Sc4ccccc4N(Cc4cccc(C)c4)C3=O)cc2)CC1	4.88	–

SMILES	GFP activation [%]	Potency
O=S(=O)(NCC(c1ccccc1)N1CCc2ccccc21)c1ccccc1 (stereo not drawn)	-4.06	–
N#Cc1c(-c2ccc(F)cc2)cc(C2CC2)nc1SCC(=O)c1cccs1	–	10 µM (active)
COc1cccc(Cn2c(CNS(=O)(=O)c3ccc(Cl)s3)nc3cccnc32)c1	1.14	–
CCN1/C(=C/C(=S)Nc2ccccc2)Sc2ccccc21	0.971	–
Cc1ccccc1C(=O)Nc1sc2c(c1C(=O)N1CCC(C)CC1)CCCC2	4.81	–
Cc1ccc(Cl)cc1N1CCN(C(=O)c2cnc3c(-c4ccc(F)cc4)c(C)nn3c2C)CC1	0.833	–
Cc1cc(C)cc(NS(=O)(=O)c2ccc(-c3cc(C)no3)s2)c1	-0.833	–
COc1cc(OC)c(OC)cc1/C=C/c1nc2cc3ccccc3cc2c(=O)n1-c1ccc(F)c(Cl)c1	0.436	–
Cc1ccc(-c2cc(C(=O)N/N=C/C=C/c3ccco3)c3ccccc3n2)cc1C	2.16	–
Cc1nn(C(C)C(=O)NCCc2ccccc2)c(=O)c2c1sc1ccccc12 (stereo not drawn)	13.4	–
COc1ccc(CCNC(=O)c2cn(C)c3ccc(S(=O)(=O)N(C)C4CCCCC4)cc3c2=O)cc1OC	1.22	–
COc1ccccc1NC(=O)c1ccc(C)s1	0	–
Cc1c(Cl)cccc1NC(=O)Cn1cc(C(=O)c2cccs2)c2ccccc21	2.88	–
CCOC(=O)CNC(=O)c1cc2c(=O)n3cccc(C)c3nc2s1	-0.885	–
CCOC(=O)c1ccc(NC(=O)C2CCN(S(=O)(=O)c3ccc4c(c3)CCCC(=O)N4)CC2)cc1	-1.27	–
O=C1CCCc2cc(S(=O)(=O)N3CCCC(C(=O)NCc4ccccc4)C3)ccc2N1 (stereo not drawn)	1.06	–
Cc1cccc(N2CCN(c3c(CN4CCCC4)c(=O)oc4ccccc34)CC2)c1C	-0.594	–
COc1cc(NC(=O)Cn2c(=O)n(Cc3ccco3)c(=O)c3oc4ccccc4c32)cc(OC)c1	4.43	–
O=C(CSc1ncc(S(=O)(=O)c2ccc(Br)cc2)c(=O)[nH]1)Nc1ccc2c(c1)OCCO2	0	–
COC(=O)c1ccc(C2C(C(=O)Nc3ccccc3)=C(C)Nc3nc4ccccc4n32)cc1 (stereo not drawn)	0	–
COc1ccc(C(=O)CSc2nc(C)cc(C)n2)cc1[N+](=O)[O-]	1.6	–
CCCCCCc1ccc(O)cc1O	13.1	–
Cc1ccc2nc(/C(C#N)=C\c3ccc(OC(=O)c4cccs4)cc3)[nH]c2c1	5.06	–
CCOC(=O)c1c(C)nc2c(c1C)c(=O)oc1ccccc12	-1.99	–
COc1ccccc1-c1nnc(C2CCN(C(=O)c3ccc(Cl)cc3)CC2)o1	1.22	–

SMILES	GFP activation [%]	Potency
CN1CCN(c2oc(-c3ccc(COc4ccc(Cl)cc4)o3)nc2C#N)CC1	0	–
O=C(COc1ccc(Cl)cc1)N(Cc1ccco1)Cc1ccco1	-1.6	–
COc1ccc(-n2nnc(-c3nsc(NC(=O)c4ccc(C)c(C)c4)n3)c2C)cc1Cl	-3.18	–
COc1cccc(C(=O)c2sc3nc(-c4ccccc4)cc(C(F)(F)F)c3c2N)c1	–	1.58 µM (active)
CCC(Sc1nc2n[nH]c(C)c2c(=N)n1-c1ccccc1Cl)C(=O)N(CC)CC (stereo not drawn)	0	–
CC(C)(C)c1ccc(S(=O)(=O)N2CCN(C(=O)c3cc(-c4ccc(Br)cc4)n[nH]3)CC2)cc1	0	–
CCCCCn1c(=O)[nH]c2cc(C(=O)Nc3ccc(F)cc3)ccc2c1=O	-4.84	–
Cc1cs/c(=N\N=C\c2ccc(O)cc2)n1Cc1ccco1	-1.92	–
COc1cccc(CNCc2c(C(=O)O)n(Cc3ccc(C)cc3)c3cc(C)ccc23)c1OC	2.35	–
CCOCCCNC(=O)c1c(NC(=O)Cc2coc3c(C)c(C)ccc23)sc2c1CCC2	-1.02	–
Nc1ccc2c3c(cccc13)C(=O)NC2=O	–	17.8 µM (active)
CCc1ccc(NC(=O)c2nn(-c3ccc(C)cc3)c(=O)n(C)c2=O)cc1	8.47	–
Cc1ccc(S(=O)(=O)N(CC(=O)Nc2ccc(Cl)cc2Cl)c2ccccc2C)cc1	1.91	–
Cc1cccc(NC(=O)Cn2cc(S(=O)(=O)Cc3ccccc3Cl)c3ccccc32)c1	7.01	–
CC(C)CCN(C(=O)Nc1ccc(Cl)c(Cl)c1)C(C)c1cccs1 (stereo not drawn)	-0.998	–
CN(C)c1ccnc2sc(C(=O)c3ccccc3)c(N)c12	-2.99	–
CCOc1ccccc1C(=O)Nc1ccc(S(=O)(=O)N2CCCCC2c2cccnc2)cc1 (stereo not drawn)	2.78	–
COc1ccc(C2C(=O)N(C3CCCCCC3)CC(=O)N2CCc2ccc(Cl)cc2)cc1OC (stereo not drawn)	0.873	–
Cc1cccc(NC(=O)CSc2nnc(CNC(=O)c3cccc(C)c3)n2-c2ccccc2)c1	0	–
CSc1ccccc1-c1nnc(NC(=O)c2ccc3c(c2)OCCO3)o1	-1.64	–
COc1ccc(NC(=O)c2ccc3nc(CCc4ccccc4)oc3c2)c(OC)c1	1.69	–
COc1ccc(CCNc2ncnc3c2cnn3-c2ccc(C)cc2)cc1	1.31	–
Cc1ccc(NC(=O)CSc2nc3ccccc3c3nc(CCn4cncc4C)nn23)cc1F	11.5	–
